# AMA1 RON2 block – disrupts binding of P. falciparum AMA1 to RON2; AlphaScreen AMA1-biotinylated RON2 peptide binding; Potency, µM (highest dose often 58.2 µM), inactives show at the highest dose activity change, negative = inhibition, actives largely listed as inhibitors; hit rate 0.2% among 360,000; AID 720542;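 also: 0% = vehicle wells and -100% = peptide control; nearly all actives have a fitted effect of over 45% in size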
#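 AMA1 (3D7) with his tag at 25 nM final met compounds first, then biotinylated RON2 peptide at 25 nM; detection used donor plus acceptor beads, 10 µg/mL apiece, read by AlphaScreen after 30 min at room temperature.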
# HCV inh – blocks hepatitis C virus; Potency, µM (doses to about 41.8 µM), inactives show at the highest dose activity change, negative = inhibition, hits mostly inhibitors; hit rate 3.4% among 340,000; Huh7.5.1 HCVcc-Cre infection, luciferase reporter, 44 h; AID 651820
#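 Cells seeded at 1,000/well and cultured 4 h, then compounds added followed by HCVcc-Cre virus (~0.5 moi). After 44 h further culture, luciferase substrate was added, plates held 15 min at room temperature, and luminescence read for 15 sec.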
# Pf growth 96h – P. falciparum growth inhibition at 96 hour, primary screen for plastid delayed-death inhibitors | hit rate 6.9% among 320,000 | AID 504834 | P. falciparum luciferase reporter growth, 96 h | Potency, µM (top dose mostly 28.7 µM), for the others: at the highest dose activity change, negative = inhibition, hits mostly inhibitors
#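 Cell-based qHTS: luciferase-tagged P. falciparum in erythrocytes (2% hematocrit, 0.05% parasitemia final) incubated with compounds for 96 hours, 37 C, 5% CO2; luciferase detection reagent then added and luminescence measured.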
# Pf growth 48h – P. falciparum growth inhibition at 48 hours (one generation); P. falciparum luciferase growth in erythrocytes, 48 h; AID 504832; Potency, µM (series often up to 28.7 µM), for the others: at the top dose activity change, negative = inhibition, most hits filed as inhibitors; hit rate 5.9% among 310,000
#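 Growth was read as firefly luciferase luminescence after a 48 h, 37 C, 5% CO2 exposure of compounds to reporter-bearing P. falciparum cultures (0.1% parasitemia, 2% hematocrit final) in Albumax-supplemented RPMI 1640.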
# An asterisk follows results filed as active; i = inactive; ? = inconclusive; · = no result given; [ ] = another dose, or the depositor's remark. Compounds with a hit are over-represented: about 11% of the library has one in this group of screens. Calls follow the shape of the dose curve; as a rule, active = well fitted curve in the direction sought with a large enough effect; inconclusive = small, poorly fitted or top-dose-only effect, or another doubt; inactive = no such curve, though single readings can be large; an effect the other way counts as inactive or inconclusive. Unless noted, % is scaled to controls: 0 for no effect and ±100 for the full control effect; potency is read from the fitted curve at half-maximal effect.
SMILES,AMA1 RON2 block,HCV inh,Pf growth 96h,Pf growth 48h
CCN(CCn1cccn1)C(=O)CCc1nnc(C2(c3ccc(Cl)cc3)CCC2)o1,-3%,-2%,28%,-10%
COc1ccc(CCNC(=O)CC2Oc3ccc(Cl)cc3NC2=O)cc1OC (stereo unspecified),-6%,3%,-23%,·
CCCOc1ccccc1C(=O)N(Cc1cccc(Br)c1)C1CCS(=O)(=O)C1 (stereo unspecified),-3%,14%,?,?
CCOC(=O)c1c(CSc2cccs2)n(C)c2cc(Br)c(O)c(CN(C)C)c12,-34%,?,15%,13µM*
Cc1ccc(CNC(=O)C2CCN(S(=O)(=O)c3ccc4c(c3)CC(C)N4C(=O)C3CC3)CC2)cc1 (stereo unspecified),-13%,?,-3%,0%
CCC(C)[C@H](N)c1cn([C@@H](Cc2ccc(O)cc2)C(=O)N2CCNCC2)nn1 (stereo partly specified),1%,-5%,75%,26%
CCOC(=O)c1sc(NC(=O)CCN2C(=O)c3ccccc3C2=O)c(C(=O)OCC)c1C,0%,?,13µM*,16%
Cc1cc(Cl)ccc1OCC(=O)NCC(c1cccs1)N1CCOCC1 (stereo unspecified),-4%,10µM*,?,13µM*
Cc1cccc(NC(=O)C2CCN(C(=O)N3CCOc4ccccc43)CC2)c1C,6%,0%,15µM*,?
CC(C)c1ccc(-c2noc(C3CCCN(C(=O)c4ccc(F)cc4F)C3)n2)cc1 (stereo unspecified),8%,11µM*,51%,?
COC(=O)CN1CCN(C(=O)c2ccc(F)cc2)c2ccccc2C1,-5%,16%,?,3%
c1ccc(Cn2nnnc2C(c2ccccc2)N2CCN(c3nc4ccccc4s3)CC2)cc1 (stereo unspecified),13%,8%,-2%,7%
COc1ccc(NC(=O)COC(=O)[C@@H](NC(=O)c2c(F)cccc2F)C(C)C)cc1,-9%,-2%,7%,21%
O=C(Nc1ccc2ccccc2c1)c1ccc(Cl)cc1,7%,0%,5.2µM*,222%
CCCC(c1nnnn1Cc1cccs1)N1CCN(C)CC1 (stereo unspecified),14%,?,21%,-13%
CCOC(=O)c1ccc2c(c1)n(Cc1ccccc1)c(C)[n+]2CC,12%,-1%,16%,?
COc1ccc(/C=N/NC(=O)c2cnccn2)cc1O,2%,13%,-13%,90%
CCOP(=O)(OCC)c1nc(-c2ccc(Br)cc2)oc1N1CCCCC1,-2%,?,-11%,10µM*
O=S1(=O)N=C(Nc2ccc(O)c(CN3CCCCC3)c2)c2ccccc21,1%,16%,?,1.5µM*
CCCN(CCC)c1nc(Cl)nc(NCCN2CCOCC2)n1,-9%,14µM*,225%,-7%
COc1ccc(-c2nc3n(n2)C(c2cccnc2)C(C(N)=O)=C(C)N3)cc1 (stereo unspecified),-2%,20%,12µM*,-10%
CCNC(=O)CC1C(=O)N(CC)C(=S)N1NC(=O)c1ccccc1 (stereo unspecified),58%,14%,?,-2%
COc1cccc(C(=O)COc2cccc(NC(=O)c3cccc([N+](=O)[O-])c3)c2)c1,-9%,8.9µM*,?,?
O=c1[nH]c2cc3ccccc3cc2nc1-c1nnnn1C1CCCC1,-9%,·,·,·
C=CCn1cc(/C=N/Nc2nc3ccccc3[nH]2)c2ccccc21,-27%,?,83%,?
SMILES,AMA1 RON2 block,HCV inh,Pf growth 96h,Pf growth 48h
CCN(CCNCC(O)COCc1ccc(Cl)cc1)c1cccc(C)c1 (stereo unspecified),?,16µM*,?,8.3µM*
Cc1cc2ccccn2c1C(=O)c1cccc([N+](=O)[O-])c1,-24%,2%,16%,-3%
COc1ccccc1CN1CCN(Cc2nc(-c3cccs3)no2)CC1,13%,8%,5.9µM*,17%
CCn1cc(CN2CCC(n3nccc3NC(=O)CCc3ccccc3)CC2)cn1,-5%,1%,33%,-15%
COC(=O)c1c(NC(=O)c2c(C)noc2C)sc2c1CCCCCC2,·,13%,0%,7%
Cc1ccc(OCCCCn2ccnc2C)c(C)c1,-11%,?,-22%,?
CCCC(=O)Nc1cc(C)c(NC(=O)c2ccco2)cn1,12%,5%,-8%,-4%
N#Cc1cc2c(nc1Cl)CCC2,6%,12%,14%,0%
Cc1oc(-c2ccc(Cl)cc2)nc1CS(=O)CC(=O)NC1CCCC1 (stereo unspecified),5%,-14%,?,24%
CC(C)C(NC(=O)c1ccc(S(=O)(=O)N2CCOCC2)cc1)c1nc2ccccc2[nH]1 (stereo unspecified),3%,-17%,13µM*,-20%
CC(=O)Nc1ccc(-c2cc(-c3ccccc3)nc(-c3ccccc3)n2)cc1,8%[2.32 µM],-3%,1.3µM*,?
CC(=O)NN1C(=O)/C(=C/c2ccc(C(C)C)cc2)SC1=S,20%,-5%,46%,11%
CCc1nnc(NS(=O)(=O)c2ccc(NC(=O)c3ccc(C#N)cc3)cc2)s1,-9%,9%,10µM*,?
COc1ccc2cc3cc(C(=O)NCCN4CCc5ccccc5C4)oc3nc2c1,-1%,?,?,3.3µM*
COc1ccc(NCN2C(=O)C3C4C=CC(C4)C3C2=O)cc1 (stereo unspecified),-9%,11%,10µM*,1%
CCCC[C@]12Cc3cc(OC)c(OC)cc3C(O1)C1=C(O2)C(=O)c2ccccc2C1=O,·,·,26%[5.75 µM],1.3µM*
CCOc1cc(/C=N\NC(=O)CN2CCOCC2)ccc1OCc1ccc(F)cc1,6%,2%,12µM*,9.3µM*
O=C(c1cccc(S(=O)(=O)N2CCc3ccccc32)c1)N1CCCC(C(F)(F)F)C1 (stereo unspecified),-4%,11µM*,?,?
COC(=O)[C@@H](NC(=O)NCCC1=CCCCC1)C(C)C,3%,4%,-11%,1%
O=C(NCCCN1CCN(c2ccc(F)cc2)CC1)C1CCCN(c2ncnc3c2nc2n3CCCCC2)C1 (stereo unspecified),-2%,?,?,?
COc1ccc(Br)cc1C(=O)Nc1ccccc1N1CCN(C(=O)c2ccccc2)CC1,2%,11µM*,-11%,?
CCN1CCc2c(sc(NC(=O)c3ccc(S(=O)(=O)N(C)CC4CCCO4)cc3)c2C(N)=O)C1 (stereo unspecified),-6%,-28%,10µM*,?
CC1CCN(S(=O)(=O)c2ccc(C(=O)Nc3nnc(C4CC4)o3)cc2)CC1,57%,?,?,?
CC1CCN(S(=O)(=O)c2ccc(C(=O)NCc3ccco3)cc2)CC1,-2%,0%,0%,2.1µM*
CC(=O)c1ccc(NC(=O)c2ccc3nc(-c4ccco4)c(-c4ccco4)nc3c2)cc1,11%,?,·,12µM*
CC(OC(=O)c1ccc(O)cc1)C(=O)Nc1nc(-c2ccccc2)cs1 (stereo unspecified),-4%,?,?,6.6µM*
COc1ccc(Nc2nccc(-c3cccc(N)c3)n2)cc1,-5%,?,27%,103%

# Screening results as filed in PubChem.
